Results filed as inconclusive are left out. The source made the active and inactive calls. Unless noted, calls come from the whole dose curve; as a rule, active = well fitted curve in the direction sought with a large enough effect in the repeat runs; inconclusive = weak or mixed curves; inactive = no such curve, though single readings can be large; an effect the other way counts as inactive or inconclusive.
Columns and labels:
[1] = qHTS assay to identify small molecule agonists of the TGF-beta/Smad signaling pathway - cell viability counter screen (AID 1346829); note: top concentration of the series differs between compounds; nearly all actives have a fitted effect of over 45% in size
Method in brief: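 Tox21 qHTS format: SBE-bla HEK 293T cells treated with DMSO-dissolved compounds for 5 hr; CellTiter-Glo luminescence after 30 min at room temperature.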

[2] = qHTS assay to identify small molecule agonists of the TGF-beta/Smad signaling pathway (AID 1346859; active = well fitted activation curve with a large enough effect in the signal ratio in the repeat runs, not every such curve was filed as active; the % refers to the signal ratio; note: series mostly up to about 77 µM)
Method in brief: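 Smad-responsive beta-lactamase reporter cells (HEK 293T) received compounds from DMSO stocks after overnight attachment, were incubated 5 hr, then treated 2 hr with FRET substrate before dual-emission fluorescence measurement (405 nm excitation).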

[3] = target: Thyrotropin-releasing hormone receptor (Homo sapiens) (UniProt P34981); assay: qHTS assay to identify small molecule antagonists of the thyrotropin-releasing hormone receptor (TRHR) signaling pathway (AID 1346877; active = well fitted inhibition curve with a large enough effect in the repeat runs, not every such curve was filed as active; note: series mostly up to about 51 µM)
Method in brief: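 Calcium signal in dye-loaded TRHR/HEK293 cells; compounds added 5 min before TRH (1 nM final); fluorescence monitored 3 min at 1 s steps.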

[4] = target: Thyrotropin-releasing hormone receptor (Homo sapiens) (UniProt P34981); assay: qHTS assay to identify small molecule agonists of the thyrotropin-releasing hormone receptor (TRHR) signaling pathway (AID 1346891; calls by dose curve;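 note: HEK293 cells expressing TRHR with calcium dye readout; series mostly up to about 58 µM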)
Method in brief: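 Agonist-mode calcium mobilisation screen: TRHR-transfected HEK293 cells cultured overnight (18 h), dye-loaded for 2 h at 37 °C, exposed to compounds, and monitored by fluorescence for 3 min.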

[5] = Human pregnane X receptor (PXR) small molecule agonists, qHTS cell viability counter screen (AID 1346977); note: nearly all actives have a fitted effect of over 50% in size
Method in brief: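 Measures live-cell protease fluorescence (CellTiter-Fluor) in PXR-Luc HepG2 cells treated 24hr with compounds at 37C. Cells had 5hr to attach before pin transfer of DMSO solutions.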

[6] = Caspase-3/7 induction in HepG2 cells by small molecules, qHTS assay (AID 1346978); note: nearly all actives have a fitted effect of over 15% in size
Method in brief: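 Wild-type HepG2 cells (2,000/well) were settled 5 h at 37 C, 5% CO2, then exposed to compounds in DMSO for 17 h. Caspase-3/7 activity was read by luminescence 30 min after adding Caspase-Glo 3/7 reagent at room temperature.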

[7] = Caspase-3/7 induction in CHO-K1 cells by small molecules, qHTS cell viability counter screen (AID 1346979); note: nearly all actives have a fitted effect of over 35% in size
Method in brief: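 In the same wells as the caspase read, viability of compound-treated wild-type CHO-K1 cells was assessed using CellTiter-Fluor, added after 16hr at 37C and measured by fluorescence following 1hr further incubation.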

[8] = Caspase-3/7 induction in CHO-K1 cells by small molecules, qHTS assay (AID 1346980); note: nearly all actives have a fitted effect of over 15% in size
Method in brief: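 Wild-type cells were seeded at 1,500 per well and settled 5 hr at 37 C, 5% CO2, then exposed to DMSO-dissolved compounds for 17 hr. Caspase-Glo 3/7 reagent was added, and luminescence was read after 30min at room temperature.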

[9] = Caspase-3/7 induction in HepG2 cells by small molecules, qHTS cell viability counter screen (AID 1346981); note: series mostly up to about 92 µM; nearly all actives have a fitted effect of over 30% in size
Method in brief: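 After a 5-hr attachment period at 37 C and 5% CO2, wild-type HepG2 cells received compounds in DMSO. Sixteen hours later CellTiter-Fluor was dispensed and the fluorescent signal quantified after a further hour.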

[10] = target: Nuclear receptor subfamily 1 group I member 2 (Homo sapiens) (UniProt O75469); assay: Human pregnane X receptor (PXR) small molecule agonists, qHTS assay (AID 1346982); note: nearly all actives have a fitted effect of over 35% in size; note: potency is the fitted concentration of half-maximal effect
Method in brief: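 Tox21 qHTS; PXR-Luc HepG2; compounds pinned from DMSO; 24 hr, 37 C; ONE-Glo luciferase detection, 30 min room temperature.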

[11] = target: Cytochrome P450 2D6 (Homo sapiens) (UniProt P10635); assay: Cytochrome P450 Family 2 Subfamily D Member 6 (CYP2D6) small molecule antagonists: luciferase reporter qHTS assay (AID 1671196); note: series mostly up to about 120 µM; nearly all actives have a fitted effect of over 50% in size
Method in brief: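 Room-temperature luminescent CYP2D6 activity assay: compound preincubated 10 min with enzyme–substrate mix, NADPH-initiated reaction 1 h, detection reagent 20 min before reading.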

[12] = target: Cytochrome P450 2C19 (Homo sapiens) (UniProt P33261); assay: Cytochrome P450 Family 2 Subfamily C Member 19 (CYP2C19) small molecule antagonists: luciferase reporter qHTS assay (AID 1671197); note: nearly all actives have a fitted effect of over 65% in size; note: potency is the fitted concentration of half-maximal effect; for activity change, negative = inhibition: series mostly up to about 120 µM
Method in brief: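 Relative luminescence units recorded 20 min after the detection reagent stopped a 1 h, 37C CYP2C19 reaction on proluciferin substrate, which was started by NADPH regeneration following 10 min room-temperature compound preincubation; ketoconazole positive control.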

[13] = target: Cytochrome P450 2C9 (Homo sapiens) (UniProt P11712); assay: Cytochrome P450 Family 2 Subfamily C Member 9 (CYP2C9) small molecule antagonists: luciferase reporter qHTS assay (AID 1671198); note: nearly all actives have a fitted effect of over 50% in size; note: potency is the fitted concentration of half-maximal effect; for activity change, negative = inhibition: series mostly up to about 120 µM
Method in brief: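 CYP2C9 activity was measured with a P450-Glo proluciferin substrate. Enzyme–substrate mix was held with compound for 10 min at room temperature, then NADPH regeneration solution was added for 1 h at 37C. Luciferin product was read as luminescence.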

[14] = target: Cytochrome P450 1A2 (Homo sapiens) (UniProt P05177); assay: Cytochrome P450 Family 1 Subfamily A Member 2 (CYP1A2) small molecule antagonists: luciferase reporter qHTS assay (AID 1671199); note: nearly all actives have a fitted effect of over 50% in size; note: potency is the fitted concentration of half-maximal effect; for activity change, negative = inhibition: series mostly up to about 120 µM
Method in brief: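 Room-temperature CYP1A2 reaction with proluciferin substrate: compounds added from DMSO, 10 min preincubation, NADPH regeneration for 1 h. Luciferin detection reagent then added; luminescence recorded as RLU.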

[15] = target: Voltage-gated inwardly rectifying potassium channel KCNH2 (Homo sapiens) (UniProt Q12809); assay: Human Ether-a-go-go-Related Gene (hERG) channel small molecule antagonists: fluorescence cell-based qHTS assay (AID 1671200); note: nearly all actives have a fitted effect of over 50% in size; note: potency is the fitted concentration of half-maximal effect;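 for activity change, negative = inhibition: hERG-expressing U2OS cells given a thallium stimulus after FluxOR II dye loading; series mostly up to about 77 µM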
Method in brief: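 Quantitative HTS in hERG-U2OS cells: thallium entry through the channel reports activity, read as continuous 480/540 nm fluorescence over 2 min after stimulus addition.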

[16] = target: Cytochrome P450 3A4 (Homo sapiens) (UniProt P08684); assay: Cytochrome P450 Family 3 Subfamily A Member 4 (CYP3A4) small molecule antagonists: luciferase reporter qHTS assay (AID 1671201)
Method in brief: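 Inhibition of CYP3A4 is measured as loss of light: the enzyme converts a proluciferin substrate to luciferin, detected luminescently. Reaction ran 1 h at room temperature with NADPH regeneration after a 10 min compound preincubation.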

[17] = target: Nuclear receptor subfamily 1 group I member 2 (Rattus norvegicus) (UniProt Q9R1A7); assay: Rat pregnane X receptor (rPXR) activation by small molecules, qHTS assay (AID 1346983); settings: rPXR luciferase reporter cells, One-Glo luminescence, 24 h; max activation: stronger effect = higher value; note: nearly all actives have a fitted effect of over 20% in size
Method in brief: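 Cell-based rPXR luciferase reporter assay, 2,000 cells per well, rested 5hr at 37 C before compound addition in DMSO, then 24 hr at 37 C. One-Glo reagent was added and luminescence read after 30 min at room temperature.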

[18] = target: Nuclear receptor subfamily 1 group I member 2 (Homo sapiens) (UniProt O75469); assay: CYP3A4 induction through human pregnane X receptor (PXR) by small molecules, qHTS assay (AID 1346984); note: nearly all actives have a fitted effect of over 40% in size
Method in brief: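 Cells (DPX-2; HepG2 with PXR element plus CYP3A4-promoter luciferase) settled 5hr, then were treated 24hr at 37C. A 3hr, 3uM-final Luciferin-IPA step preceded luminescence measurement with One-Glo.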
% is set by controls: 0 for no effect and ±100 for the full control effect.

Cytochrome P450 3A4 (Homo sapiens), sequence (P08684 whole entry, looked up): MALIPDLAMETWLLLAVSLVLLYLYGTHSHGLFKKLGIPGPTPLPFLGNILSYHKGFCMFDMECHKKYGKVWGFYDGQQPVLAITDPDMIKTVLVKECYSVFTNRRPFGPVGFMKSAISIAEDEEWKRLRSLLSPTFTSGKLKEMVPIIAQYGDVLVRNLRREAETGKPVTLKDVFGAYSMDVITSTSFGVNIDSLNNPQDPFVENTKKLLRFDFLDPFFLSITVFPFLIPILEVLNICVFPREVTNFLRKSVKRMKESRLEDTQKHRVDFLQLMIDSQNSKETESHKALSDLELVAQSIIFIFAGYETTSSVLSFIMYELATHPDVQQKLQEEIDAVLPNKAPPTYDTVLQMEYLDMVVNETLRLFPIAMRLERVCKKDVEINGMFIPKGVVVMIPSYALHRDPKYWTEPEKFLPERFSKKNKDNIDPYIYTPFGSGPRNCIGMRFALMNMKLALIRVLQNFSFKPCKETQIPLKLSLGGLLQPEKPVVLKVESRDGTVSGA
Voltage-gated inwardly rectifying potassium channel KCNH2 (Homo sapiens), sequence (Q12809 whole entry, looked up): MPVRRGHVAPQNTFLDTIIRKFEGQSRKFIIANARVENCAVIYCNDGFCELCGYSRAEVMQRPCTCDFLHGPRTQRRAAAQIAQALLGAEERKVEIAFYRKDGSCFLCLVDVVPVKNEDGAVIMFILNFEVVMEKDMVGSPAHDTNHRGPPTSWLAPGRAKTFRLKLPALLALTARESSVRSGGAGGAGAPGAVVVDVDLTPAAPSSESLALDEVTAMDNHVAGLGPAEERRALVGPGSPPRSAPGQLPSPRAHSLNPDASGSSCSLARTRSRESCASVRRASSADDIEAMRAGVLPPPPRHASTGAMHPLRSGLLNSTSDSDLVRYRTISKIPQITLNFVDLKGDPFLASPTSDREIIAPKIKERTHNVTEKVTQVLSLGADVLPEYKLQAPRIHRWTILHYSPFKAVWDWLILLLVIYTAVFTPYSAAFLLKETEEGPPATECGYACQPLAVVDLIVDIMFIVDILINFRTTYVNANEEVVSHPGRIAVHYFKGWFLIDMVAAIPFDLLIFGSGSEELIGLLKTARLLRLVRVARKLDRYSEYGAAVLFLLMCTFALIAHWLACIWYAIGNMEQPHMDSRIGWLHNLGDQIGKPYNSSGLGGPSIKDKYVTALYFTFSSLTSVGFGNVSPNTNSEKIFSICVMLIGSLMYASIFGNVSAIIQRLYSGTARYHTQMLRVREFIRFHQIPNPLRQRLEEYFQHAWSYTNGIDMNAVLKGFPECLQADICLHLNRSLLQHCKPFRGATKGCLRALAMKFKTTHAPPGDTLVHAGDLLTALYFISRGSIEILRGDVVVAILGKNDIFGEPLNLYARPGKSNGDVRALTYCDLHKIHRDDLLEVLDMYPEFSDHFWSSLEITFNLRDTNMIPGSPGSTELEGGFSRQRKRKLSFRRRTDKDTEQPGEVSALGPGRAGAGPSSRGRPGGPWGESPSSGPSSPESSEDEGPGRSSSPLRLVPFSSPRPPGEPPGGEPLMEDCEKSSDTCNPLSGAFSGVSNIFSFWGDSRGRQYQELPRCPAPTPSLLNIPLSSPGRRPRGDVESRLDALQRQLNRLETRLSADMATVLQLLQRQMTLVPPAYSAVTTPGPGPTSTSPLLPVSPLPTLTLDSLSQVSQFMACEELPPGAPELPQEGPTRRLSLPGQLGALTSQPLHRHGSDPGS
Cytochrome P450 1A2 (Homo sapiens), sequence (P05177 whole entry, looked up): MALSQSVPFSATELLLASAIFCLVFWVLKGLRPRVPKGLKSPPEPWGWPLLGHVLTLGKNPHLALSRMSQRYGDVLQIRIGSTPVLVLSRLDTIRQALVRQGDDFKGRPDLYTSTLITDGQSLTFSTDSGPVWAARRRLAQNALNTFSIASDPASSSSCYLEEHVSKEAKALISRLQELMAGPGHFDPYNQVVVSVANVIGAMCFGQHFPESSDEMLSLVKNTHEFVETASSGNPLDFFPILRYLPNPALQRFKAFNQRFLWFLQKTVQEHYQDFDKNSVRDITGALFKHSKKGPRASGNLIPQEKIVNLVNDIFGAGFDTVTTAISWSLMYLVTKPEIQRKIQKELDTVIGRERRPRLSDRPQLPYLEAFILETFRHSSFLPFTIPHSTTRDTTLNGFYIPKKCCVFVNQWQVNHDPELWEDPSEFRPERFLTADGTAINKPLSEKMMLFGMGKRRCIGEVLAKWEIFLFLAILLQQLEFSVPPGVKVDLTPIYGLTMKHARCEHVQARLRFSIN
Thyrotropin-releasing hormone receptor (Homo sapiens), sequence (P34981 whole entry, looked up): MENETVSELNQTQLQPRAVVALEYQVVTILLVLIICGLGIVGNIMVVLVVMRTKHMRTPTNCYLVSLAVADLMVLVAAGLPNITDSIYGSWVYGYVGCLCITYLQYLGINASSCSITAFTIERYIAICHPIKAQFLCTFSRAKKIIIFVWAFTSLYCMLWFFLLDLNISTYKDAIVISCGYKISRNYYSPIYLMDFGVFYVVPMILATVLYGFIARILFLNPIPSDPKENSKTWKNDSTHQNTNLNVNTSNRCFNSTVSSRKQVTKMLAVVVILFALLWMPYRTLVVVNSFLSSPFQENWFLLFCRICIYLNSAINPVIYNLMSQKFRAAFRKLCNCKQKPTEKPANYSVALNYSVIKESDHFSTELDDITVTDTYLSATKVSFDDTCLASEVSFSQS
Cytochrome P450 2C9 (Homo sapiens), sequence (P11712 whole entry, looked up): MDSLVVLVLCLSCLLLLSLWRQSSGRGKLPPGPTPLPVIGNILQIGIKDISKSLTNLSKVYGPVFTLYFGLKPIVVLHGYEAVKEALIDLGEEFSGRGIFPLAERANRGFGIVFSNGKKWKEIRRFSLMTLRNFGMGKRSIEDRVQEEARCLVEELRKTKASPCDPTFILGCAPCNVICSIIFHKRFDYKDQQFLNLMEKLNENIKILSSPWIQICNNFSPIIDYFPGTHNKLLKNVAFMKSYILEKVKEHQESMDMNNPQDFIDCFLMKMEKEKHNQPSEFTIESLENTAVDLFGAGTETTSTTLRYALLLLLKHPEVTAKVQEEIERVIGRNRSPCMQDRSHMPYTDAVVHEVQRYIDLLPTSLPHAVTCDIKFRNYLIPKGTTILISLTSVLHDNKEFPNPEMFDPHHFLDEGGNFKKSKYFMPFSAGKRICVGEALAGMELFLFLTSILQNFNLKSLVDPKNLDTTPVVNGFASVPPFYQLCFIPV
Cytochrome P450 2D6 (Homo sapiens), sequence (P10635 whole entry, looked up): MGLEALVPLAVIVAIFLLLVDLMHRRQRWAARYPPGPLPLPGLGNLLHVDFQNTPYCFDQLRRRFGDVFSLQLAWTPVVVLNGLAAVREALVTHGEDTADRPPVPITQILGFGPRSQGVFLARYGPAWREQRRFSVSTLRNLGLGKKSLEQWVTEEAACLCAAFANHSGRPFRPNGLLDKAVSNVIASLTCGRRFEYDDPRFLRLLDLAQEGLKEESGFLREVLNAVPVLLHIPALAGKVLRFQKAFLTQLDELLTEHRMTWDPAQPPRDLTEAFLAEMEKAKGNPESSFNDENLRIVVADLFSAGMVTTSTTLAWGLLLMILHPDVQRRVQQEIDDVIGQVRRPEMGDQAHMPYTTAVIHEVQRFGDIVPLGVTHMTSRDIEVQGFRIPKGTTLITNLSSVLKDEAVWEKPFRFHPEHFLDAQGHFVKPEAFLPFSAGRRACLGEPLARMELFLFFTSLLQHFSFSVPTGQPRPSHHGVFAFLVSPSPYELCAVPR
Cytochrome P450 2C19 (Homo sapiens), sequence (P33261 whole entry, looked up): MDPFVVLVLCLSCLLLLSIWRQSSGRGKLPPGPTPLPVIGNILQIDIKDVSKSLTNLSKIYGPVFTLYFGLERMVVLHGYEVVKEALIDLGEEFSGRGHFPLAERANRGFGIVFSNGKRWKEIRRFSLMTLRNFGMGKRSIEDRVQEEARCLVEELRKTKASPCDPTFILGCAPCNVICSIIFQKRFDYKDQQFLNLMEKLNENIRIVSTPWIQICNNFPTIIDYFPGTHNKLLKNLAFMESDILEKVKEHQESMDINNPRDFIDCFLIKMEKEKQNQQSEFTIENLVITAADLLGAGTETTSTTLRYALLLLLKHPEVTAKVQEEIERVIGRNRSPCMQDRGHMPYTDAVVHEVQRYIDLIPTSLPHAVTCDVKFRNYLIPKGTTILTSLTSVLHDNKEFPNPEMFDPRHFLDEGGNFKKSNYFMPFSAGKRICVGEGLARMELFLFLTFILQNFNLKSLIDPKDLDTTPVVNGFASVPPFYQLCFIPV
Nuclear receptor subfamily 1 group I member 2 (Homo sapiens), sequence (O75469 whole entry, looked up): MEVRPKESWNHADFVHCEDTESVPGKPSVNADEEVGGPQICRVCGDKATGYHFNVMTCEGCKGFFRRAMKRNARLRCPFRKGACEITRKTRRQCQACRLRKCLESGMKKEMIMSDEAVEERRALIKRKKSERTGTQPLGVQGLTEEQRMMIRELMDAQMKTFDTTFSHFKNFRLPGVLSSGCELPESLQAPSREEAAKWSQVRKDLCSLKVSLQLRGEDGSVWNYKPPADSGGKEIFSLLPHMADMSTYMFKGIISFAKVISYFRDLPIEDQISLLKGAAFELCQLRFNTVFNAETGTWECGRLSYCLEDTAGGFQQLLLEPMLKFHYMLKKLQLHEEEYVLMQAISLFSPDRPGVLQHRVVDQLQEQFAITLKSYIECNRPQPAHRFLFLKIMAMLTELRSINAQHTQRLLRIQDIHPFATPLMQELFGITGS
Nuclear receptor subfamily 1 group I member 2 (Rattus norvegicus), sequence (Q9R1A7 whole entry, looked up): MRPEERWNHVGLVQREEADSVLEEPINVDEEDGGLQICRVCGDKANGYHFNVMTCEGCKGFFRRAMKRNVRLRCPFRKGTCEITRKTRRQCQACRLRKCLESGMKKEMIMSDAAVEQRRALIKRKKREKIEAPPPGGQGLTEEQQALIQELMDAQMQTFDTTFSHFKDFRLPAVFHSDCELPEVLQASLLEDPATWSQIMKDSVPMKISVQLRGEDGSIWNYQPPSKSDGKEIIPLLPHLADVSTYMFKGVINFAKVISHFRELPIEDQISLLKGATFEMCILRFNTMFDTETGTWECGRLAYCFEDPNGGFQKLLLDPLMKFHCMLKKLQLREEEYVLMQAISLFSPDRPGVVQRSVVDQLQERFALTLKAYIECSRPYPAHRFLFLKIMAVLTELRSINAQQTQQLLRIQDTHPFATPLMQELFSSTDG

CCC(C)N (stereo not drawn)
inactive: outcome [1] | outcome [2] | outcome [3] | outcome [4] | Potency [5] | outcome [6] | Potency [7] | outcome [8] | Potency [9] | Potency [10] | Potency [11] | Potency [12] | Potency [13] | Potency [14] | Potency [15] | Potency [16]

OCCCCCCCl
inactive: outcome [1] | outcome [2] | outcome [3] | outcome [4] | Potency [5] | outcome [6] | Potency [7] | outcome [8] | Potency [9] | Potency [10] | Potency [11] | Potency [12] | Potency [13] | Potency [14] | Potency [15] | Potency [16]

CC(C)CCC(=O)CCC(C)C
active: Potency [14] 39.9 µM
inactive: outcome [1] | outcome [2] | outcome [3] | outcome [4] | Potency [5] | outcome [6] | Potency [7] | outcome [8] | Potency [9] | Potency [10] | Potency [11] | Potency [13] | Potency [15] | Potency [16]

CCOc1ccc(NC(=O)OC(C)C)cc1OCC
active: Potency [10] 48.6 µM | Potency [12] 71 µM | Potency [14] 5.03 µM
inactive: outcome [1] | outcome [2] | outcome [3] | outcome [4] | Potency [5] | outcome [6] | Potency [7] | outcome [8] | Potency [9] | Potency [13] | Potency [15] | Potency [16]

C=CCOCC(O)CCl (stereo not drawn)
inactive: outcome [1] | outcome [2] | outcome [3] | outcome [4] | Potency [5] | outcome [6] | Potency [7] | outcome [8] | Potency [9] | Potency [10] | Potency [11] | Potency [16]

O=C(CN1CCN(Cc2ccc3c(c2)OCO3)CC1)N1c2ccccc2Sc2ccccc21
inactive: outcome [1] | outcome [2] | outcome [3] | outcome [4] | Potency [5] | outcome [6] | Potency [7] | outcome [8] | Potency [9] | max activation [17] 6.39% | outcome [18] | Potency [14]
active: Potency [10] 11.9 µM | Potency [13] 15.5 µM | Potency [15] 4.77 µM

O=c1[nH]c(=O)c2[nH]c(=O)[nH]c2[nH]1
inactive: activity change, negative = cytotoxicity [1] -0.0048% [at 6.97 µM] | activation [2] -2.44% [at 6.97 µM] | activity, negative = inhibition [3] 0.0155% [at 4.65 µM] | activation [4] 0.501% [at 5.23 µM] | activity change, negative = cytotoxicity [5] -1.5% [at 8.39 µM] | caspase activation [6] -0.796% [at 8.39 µM] | activity change, negative = cytotoxicity [7] 4.37% [at 8.39 µM] | caspase-3/7 activation [8] -0.0479% [at 8.39 µM] | activity change, negative = cytotoxicity [9] 2.67% [at 8.39 µM] | activation [10] -5.05% [at 8.39 µM] | max activation [17] -2.16% | outcome [18] | activity change, negative = inhibition [12] -2.11% [at 10.5 µM] | activity change, negative = inhibition [13] 10.1% [at 10.5 µM] | activity change, negative = inhibition [14] -28.5% [at 10.5 µM] | activity change, negative = inhibition [15] -12.8% [at 6.97 µM] | activity change, negative = inhibition [16] 20% [at 10.5 µM]

CCC(CO)CO
inactive: outcome [1] | outcome [2] | outcome [3] | outcome [4] | Potency [5] | outcome [6] | Potency [7] | outcome [8] | Potency [9] | Potency [10] | Potency [11] | Potency [12] | Potency [13] | Potency [15] | Potency [16]

CC(=O)/C=C/c1ccco1
inactive: outcome [1] | outcome [2] | outcome [3] | outcome [4] | Potency [5] | outcome [6] | Potency [7] | outcome [8] | Potency [9] | Potency [10] | Potency [11] | Potency [12] | Potency [13] | Potency [15] | Potency [16]

Nc1cc(Cl)cc(S(=O)(=O)O)c1O
inactive: outcome [1] | outcome [2] | outcome [3] | outcome [4] | Potency [5] | outcome [6] | Potency [7] | outcome [8] | Potency [9] | Potency [10] | Potency [11] | Potency [14] | Potency [15] | Potency [16]
active: Potency [12] 41 µM | Potency [13] 20.6 µM

Nc1ccc(C(=O)OCC(O)CO)cc1 (stereo not drawn)
inactive: outcome [1] | outcome [2] | outcome [3] | outcome [4] | Potency [5] | outcome [6] | Potency [7] | outcome [8] | Potency [9] | Potency [10] | Potency [11] | Potency [15]
active: Potency [12] 17.4 µM | Potency [14] 15.5 µM

CC(C)COC(=O)CCCCC(=O)OCC(C)C
active: Potency [13] 22.4 µM | Potency [14] 39.9 µM
inactive: outcome [1] | outcome [2] | outcome [3] | outcome [4] | Potency [5] | outcome [6] | Potency [7] | outcome [8] | Potency [9] | Potency [10] | Potency [11] | Potency [12] | Potency [16]

CCCOCCOCCOCCO
inactive: outcome [1] | outcome [2] | outcome [3] | outcome [4] | Potency [5] | outcome [6] | Potency [7] | outcome [8] | Potency [9] | Potency [10] | Potency [11] | Potency [12] | Potency [13] | Potency [15] | Potency [16]

C[CH2][Ge]([Cl])([CH2]C)[CH2]C
inactive: outcome [1] | outcome [2] | outcome [3] | outcome [4] | Potency [5] | outcome [6] | Potency [7] | outcome [8] | Potency [9] | Potency [10] | Potency [11] | Potency [12] | Potency [13] | Potency [14] | Potency [15] | Potency [16]

CC(C)(C)NCCO
inactive: outcome [1] | outcome [2] | outcome [3] | outcome [4] | Potency [5] | outcome [6] | Potency [7] | outcome [8] | Potency [9] | Potency [10] | Potency [11] | Potency [12] | Potency [13] | Potency [15] | Potency [16]
active: Potency [14] 39.9 µM

CC(C)(C)c1ccc(C=O)cc1
inactive: outcome [1] | outcome [2] | outcome [3] | outcome [4] | Potency [5] | outcome [6] | Potency [7] | outcome [8] | Potency [9] | Potency [10] | Potency [11] | Potency [12] | Potency [13] | Potency [15] | Potency [16]

Source: PubChem BioAssay (Tox21)
